Here are results for 19 molecules from PubChem BioAssay.

The structures appear in SMILES notation. A number with no mark means an inactive call. For some assays here: Results with a measured potency or affinity are listed apart. The source made the active and inactive calls. Unless noted, no rule for the calls is given here.

The nature of test [1]: antimalarial activity against Dd2 strain (AID 2302;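 active = growth inhibition above 50% at the single 2 µM test dose, taken to imply half-maximal potency below 2 µM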;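 also: 0% = DMSO untreated growth and 100% = chloroquine plus artemisinin killed control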). The following applies: P. falciparum Dd2 in RBCs, LDH growth readout, 72 h; at 2 µM; hits give high values.
Test [2] is described as follows: human hepatoma cell viability loss – ATP luminescence, cytotoxicity control for P. falciparum antimalarial project, primary screen (AID 2303;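 active = inhibition above 50%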;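 also: 0% = DMSO wells and 100% = digitonin-killed cells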). The following applies: HepG2 viability, 24-48 h, at 10 µM, hits give high values.
Test [3] has as its target L-lactate dehydrogenase (Plasmodium falciparum (isolate CDC / Honduras)) (UniProt Q27743). The experiment in a line: PfLDH activity inhibition – cell lysate, 3D7 strain, counter-screen for P. falciparum growth inhibition project (AID 2304).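 Also: 0% = vehicle and 100% = reference inhibitor.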 The following applies: P. falciparum 3D7 crude extract, LDH APAD/NBT absorbance; at 2 µM; hits give high values.
Test [4] is described as follows: inhibition of 3D7 malaria parasite growth – strain 3D7 (AID 2306).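 Also: 0% = DMSO wells and 100% = chloroquine plus artemisinin control wells.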 The following applies: P. falciparum 3D7 erythrocytic growth, LDH absorbance, 72 h; at 2 µM; hits give high values.
The target in test [5] is Calcium-dependent protein kinase 1 (Plasmodium falciparum (isolate 3D7)) (UniProt P62344). Briefly: PfCDPK1 kinase inhibitors, biochemical, TCAMS library (AID 1159585; cut-off not given, nearly all actives have IC50 up to about 0.98 µM;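 also: inhibitors leave more ATP so luminescence rises with inhibition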). The following applies: recombinant PfCDPK1, Kinase-Glo ATP depletion luminescence.
Calcium-dependent protein kinase 1 (Plasmodium falciparum (isolate 3D7)), sequence (P62344 whole entry, looked up): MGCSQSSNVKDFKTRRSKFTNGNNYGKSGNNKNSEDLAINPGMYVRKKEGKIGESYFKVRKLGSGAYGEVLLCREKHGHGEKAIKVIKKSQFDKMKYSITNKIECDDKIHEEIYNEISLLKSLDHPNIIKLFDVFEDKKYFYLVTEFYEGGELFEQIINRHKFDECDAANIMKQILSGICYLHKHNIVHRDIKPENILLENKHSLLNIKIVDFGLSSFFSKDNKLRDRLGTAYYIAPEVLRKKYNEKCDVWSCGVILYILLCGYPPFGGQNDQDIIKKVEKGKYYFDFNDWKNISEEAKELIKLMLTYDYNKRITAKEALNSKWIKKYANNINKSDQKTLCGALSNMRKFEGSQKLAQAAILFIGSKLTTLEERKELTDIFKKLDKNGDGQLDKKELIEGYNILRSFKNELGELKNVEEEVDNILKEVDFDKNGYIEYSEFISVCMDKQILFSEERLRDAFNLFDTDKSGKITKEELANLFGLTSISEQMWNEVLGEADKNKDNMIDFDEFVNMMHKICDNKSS
Test [6] addresses Plasmodium falciparum protein kinase 6 (PK6, PF3D7_1337100) (UniProt Q8IDW1). Briefly: PfPK6 kinase inhibitors, biochemical, TCAMS library (AID 1159586). The following applies: recombinant PfPK6, Kinase-Glo ATP depletion luminescence.
Test [7] addresses Protein kinase 7 (PK7), Plasmodium falciparum 3D7 (PF3D7_0213400) (UniProt Q7YTF7). Briefly: inhibition of Plasmodium PK7 catalytic activity – biochemical, TCAMS antimalarial set, Kinase-Glo luminescence (AID 1159587). The following applies: recombinant PfPK7, Kinase-Glo ATP depletion luminescence. (In general: In Kinase-Glo more light means more ATP remaining.)
Test [8] concerns the target Calcium-dependent protein kinase 4 (Plasmodium falciparum (isolate 3D7)) (UniProt Q8IBS5). The experiment in a line: PfCDPK4 kinase inhibitors, biochemical, TCAMS library (AID 1159588; cut-off not given, nearly all actives have IC50 up to about 0.91 µM). The following applies: recombinant PfCDPK4, Kinase-Glo ATP depletion luminescence.

Calcium-dependent protein kinase 4 (Plasmodium falciparum (isolate 3D7)), sequence (Q8IBS5 whole entry, looked up): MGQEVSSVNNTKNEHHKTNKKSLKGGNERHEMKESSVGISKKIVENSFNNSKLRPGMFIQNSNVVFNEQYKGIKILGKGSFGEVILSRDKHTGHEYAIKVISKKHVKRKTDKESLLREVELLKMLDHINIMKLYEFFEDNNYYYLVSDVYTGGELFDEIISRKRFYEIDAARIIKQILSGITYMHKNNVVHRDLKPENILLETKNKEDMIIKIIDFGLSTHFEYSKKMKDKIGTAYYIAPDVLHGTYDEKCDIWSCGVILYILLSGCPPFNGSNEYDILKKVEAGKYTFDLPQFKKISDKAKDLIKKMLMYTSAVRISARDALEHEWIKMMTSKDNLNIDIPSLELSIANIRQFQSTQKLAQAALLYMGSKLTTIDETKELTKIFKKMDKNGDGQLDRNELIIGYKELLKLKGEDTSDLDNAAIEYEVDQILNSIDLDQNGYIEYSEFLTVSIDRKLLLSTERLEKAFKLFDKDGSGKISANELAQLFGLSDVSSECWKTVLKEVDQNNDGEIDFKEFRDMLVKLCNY
Protein kinase 7 (PK7), Plasmodium falciparum 3D7 (PF3D7_0213400), sequence (Q7YTF7 1-343): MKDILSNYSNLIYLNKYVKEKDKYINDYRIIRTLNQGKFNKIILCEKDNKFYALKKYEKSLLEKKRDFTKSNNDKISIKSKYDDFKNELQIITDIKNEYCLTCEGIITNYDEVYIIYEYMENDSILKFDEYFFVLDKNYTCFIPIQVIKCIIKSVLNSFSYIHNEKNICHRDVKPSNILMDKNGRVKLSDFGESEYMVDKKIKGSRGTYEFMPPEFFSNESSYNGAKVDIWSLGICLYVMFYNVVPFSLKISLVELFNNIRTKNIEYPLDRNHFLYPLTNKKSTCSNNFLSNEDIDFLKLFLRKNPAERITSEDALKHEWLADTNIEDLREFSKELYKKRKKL
Plasmodium falciparum protein kinase 6 (PK6, PF3D7_1337100), sequence (Q8IDW1 1-305): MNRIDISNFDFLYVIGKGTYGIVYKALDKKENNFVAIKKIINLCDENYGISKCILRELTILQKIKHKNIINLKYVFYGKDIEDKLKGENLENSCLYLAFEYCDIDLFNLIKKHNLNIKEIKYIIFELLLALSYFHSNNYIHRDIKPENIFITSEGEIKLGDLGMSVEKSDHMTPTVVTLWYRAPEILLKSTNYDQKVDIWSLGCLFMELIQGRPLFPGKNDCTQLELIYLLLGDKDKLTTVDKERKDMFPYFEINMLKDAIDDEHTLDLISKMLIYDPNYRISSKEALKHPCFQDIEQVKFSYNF
L-lactate dehydrogenase (Plasmodium falciparum (isolate CDC / Honduras)), sequence (Q27743 whole entry, looked up): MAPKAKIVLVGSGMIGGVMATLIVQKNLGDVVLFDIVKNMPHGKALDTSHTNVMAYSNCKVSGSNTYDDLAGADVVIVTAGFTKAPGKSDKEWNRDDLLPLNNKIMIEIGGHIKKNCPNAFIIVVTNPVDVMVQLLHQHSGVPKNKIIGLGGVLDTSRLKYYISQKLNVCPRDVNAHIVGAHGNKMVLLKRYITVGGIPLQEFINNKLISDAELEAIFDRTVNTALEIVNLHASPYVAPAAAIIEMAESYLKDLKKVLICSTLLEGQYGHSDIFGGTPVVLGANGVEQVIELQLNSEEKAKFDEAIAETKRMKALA

For orientation: inhibition means the change of the read-out against control, counted positive when it falls. Take `C[C@H](N[C@H]1CCCc2c1[nH]c1ccc(Br)cc21)c1ccccc1`: the growth inhibition in test [1] was 95% (active); in test [4], 96% (active). Also, the values for the inhibition in test [2] and in test [3] were 58% (active) and 4%, respectively. Moreover, the result in test [5], in test [6], in test [7] and in test [8] was inactive.

`COc1cc2nc(NCc3cccc(CNC(=O)c4ccc(-c5ccc(C(C)=O)cc5)cc4)c3)nc(N)c2cc1OC`: the figures for the growth inhibition in test [1] and in test [4] were 72% (active) and 100% (active), respectively. The inhibition was 32% in test [2] and -2% in test [3]. Further, the outcome in test [5], in test [6], in test [7] and in test [8] was inactive.

On to `CC(C)Oc1cccc(-c2ccc(C(=O)NCC3CCCN(Cc4cccc(C(F)(F)F)c4)C3)s2)c1` (configuration not stated), for which the growth inhibition in test [1] is 28%; in test [4], 91% (active). The figures for the inhibition in test [2] and in test [3] were 10% and -2%, respectively. The outcome in test [5], in test [6], in test [7] and in test [8] was inactive.

Turning to `Cn1nccc1C(=O)NCCNCc1cccc(-c2ccc(-c3nc4ccccc4[nH]3)cc2)c1`, the growth inhibition in test [1] is 98% (active); in test [4], 100% (active). The inhibition is 19% in test [2] and 4% in test [3]. Also, the outcome in test [5], in test [6], in test [7] and in test [8] was inactive.

For `CCCc1cc(Cc2cnc(N)nc2N)cc(OC)c1OC`, the growth inhibition in test [1] is 4%; in test [4] it was 87% (active). Besides, the inhibition in test [2] was 2%; in test [3] it was 6%. Besides, the outcome in test [5], in test [6], in test [7] and in test [8] was inactive.

Take `COc1ccc(CCN(C)CCOc2ccc(NC(=O)c3cc(SC)cc4c(=O)c5ccccc5[nH]c34)cc2)cc1OC`: the growth inhibition was 44% in test [1] and 87% (active) in test [4]. Moreover, the inhibition was 7% in test [2] and 0% in test [3]. Also, the result in test [5], in test [6], in test [7] and in test [8] was inactive.

On to `COc1cccc(OC)c1OCCCON1C(N)=NC(N)=NC1(C)C`, for which the growth inhibition in test [1] was 96% (active); in test [4], 95% (active). In addition, the inhibition in test [2] is 53% (active); in test [3] it was 1%. Further, the result in test [5], in test [6], in test [7] and in test [8] was inactive.

In the case of `O=C(Nc1ccc(Cl)cc1)c1cccc(S(=O)(=O)NC2CCN(CC3CCCCC3)C2)c1` (configuration not stated), the figures for the growth inhibition in test [1] and in test [4] were 41% and 90% (active), respectively. For the same molecule, the inhibition is 80% (active) in test [2] and -2% in test [3]. Further, the outcome in test [5], in test [6], in test [7] and in test [8] was inactive.

On to `COc1ccc2ncc(C#N)c(CCN3CCC(NCc4cnc5c(c4)OCCO5)CC3)c2n1`, for which the figures for the growth inhibition in test [1] and in test [4] were 24% and 91% (active), respectively. The inhibition is 3% in test [2] and -3% in test [3]. Moreover, the result in test [5], in test [6], in test [7] and in test [8] was inactive.

For `Cc1[nH]c2ccccc2c(=O)c1-c1ccc(Cl)cc1`, the growth inhibition was 91% (active) in test [1] and 93% (active) in test [4]. Besides, the inhibition in test [2] is -1%; in test [3], 2%. Moreover, the result in test [5], in test [6], in test [7] and in test [8] was inactive.

With `Cc1ccc2nc(N(CCCn3ccnc3)C(=O)C=Cc3cccs3)sc2c1`, the growth inhibition in test [1] is 57% (active); in test [4], 100% (active). The inhibition in test [2] is 22%; in test [3], 0%. The outcome in test [5], in test [6], in test [7] and in test [8] was inactive.

For `COc1cccc2c(Nc3ccccc3C)nc(Nc3ccccc3C)nc12`, the results for the growth inhibition in test [1] and in test [4] were 36% and 95% (active), respectively. Also, the inhibition in test [2] was 9%; in test [3], 4%. For the same molecule, the result in test [5], in test [6], in test [7] and in test [8] was inactive.

Take `Cc1cc(Cl)ccc1NC(=O)Nc1ccc2nccc(N3CCN(C)CC3)c2c1`: the growth inhibition was 74% (active) in test [1] and 101% (active) in test [4]. Also, the inhibition is -1% in test [2] and 1% in test [3]. The outcome in test [5], in test [6], in test [7] and in test [8] was inactive.

On to `Cc1ccc2ncc(Cl)c(CCN3CCC(NCc4ccc5c(n4)NC(=O)CS5)CC3)c2n1`, for which the growth inhibition is 12% in test [1] and 90% (active) in test [4]. Also, the inhibition in test [2] is 13%; in test [3] it was -3%. Besides, the result in test [5], in test [6], in test [7] and in test [8] was inactive.

As to `COc1ccc2nc(C)cc(NN=Cc3ccc([N+](=O)[O-])cc3)c2c1`, the growth inhibition was 70% (active) in test [1] and 103% (active) in test [4]. In addition, the results for the inhibition in test [2] and in test [3] were -3% and -5%, respectively. The outcome in test [5], in test [6], in test [7] and in test [8] was inactive.

In the case of `CCOc1cc(CC)ccc1C1CCN(CCN2CCC(NC(=O)c3ccc(-c4ccc(C#N)cc4)cc3)CC2)CC1`, the figures for the growth inhibition in test [1] and in test [4] were 71% (active) and 100% (active), respectively. Also, the inhibition in test [2] is 32%; in test [3], 6%. Besides, the result in test [5], in test [6], in test [7] and in test [8] was inactive.

Regarding `O=C(Nc1cc(=O)[nH]c2nc(-c3ccccc3)nn12)C1CCCCC1`, the results for the growth inhibition in test [1] and in test [4] were 89% (active) and 86% (active), respectively. Further, the inhibition in test [2] was -9%; in test [3] it was -4%. The outcome in test [5], in test [6], in test [7] and in test [8] was inactive.

For the molecule `CCOC(=O)c1ccc(NC(=O)NC2CCN(CCCCCNC(=O)/C=C/c3ccc(Cl)c(Cl)c3)C2)cc1` (configuration not stated), the growth inhibition in test [1] is 0%; in test [4] it was 98% (active). Besides, the inhibition in test [2] is 23%; in test [3], -3%. Besides, the outcome in test [5], in test [6], in test [7] and in test [8] was inactive.

On to `CCn1cnc2c(N3CCCCS3(=O)=O)cc(C(=O)N[C@@H](Cc3ccccc3)[C@H](O)CNC3CCOCC3)cc21`, for which the values for the growth inhibition in test [1] and in test [4] were 87% (active) and 99% (active), respectively. In addition, the inhibition in test [2] was 7%; in test [3] it was 6%. The outcome in test [5], in test [6], in test [7] and in test [8] was inactive.
